PostGolgi yeast: phenotypic screen on post-Golgi transport, primary screen. post-Golgi transport phenotypic cell assay. inhibition, % at 10 µM. 0.9% of 98,000 active;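 note: yeast cells grown in 1536-well plates; yeast grown about 18 h at 30C before absorbance read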
sEH inhibitor: soluble epoxide hydrolase inhibitors, primary screen, biochemical, human sEH | Bifunctional epoxide hydrolase 2 (Homo sapiens), P34913 | recombinant human sEH enzymatic activity assay | inhibition, % at 2 µM | 0.34% of 91,000 active | AID 707, 2007; in the data active = inhibition above about 80%
Target sequence (P34913 whole entry, looked up): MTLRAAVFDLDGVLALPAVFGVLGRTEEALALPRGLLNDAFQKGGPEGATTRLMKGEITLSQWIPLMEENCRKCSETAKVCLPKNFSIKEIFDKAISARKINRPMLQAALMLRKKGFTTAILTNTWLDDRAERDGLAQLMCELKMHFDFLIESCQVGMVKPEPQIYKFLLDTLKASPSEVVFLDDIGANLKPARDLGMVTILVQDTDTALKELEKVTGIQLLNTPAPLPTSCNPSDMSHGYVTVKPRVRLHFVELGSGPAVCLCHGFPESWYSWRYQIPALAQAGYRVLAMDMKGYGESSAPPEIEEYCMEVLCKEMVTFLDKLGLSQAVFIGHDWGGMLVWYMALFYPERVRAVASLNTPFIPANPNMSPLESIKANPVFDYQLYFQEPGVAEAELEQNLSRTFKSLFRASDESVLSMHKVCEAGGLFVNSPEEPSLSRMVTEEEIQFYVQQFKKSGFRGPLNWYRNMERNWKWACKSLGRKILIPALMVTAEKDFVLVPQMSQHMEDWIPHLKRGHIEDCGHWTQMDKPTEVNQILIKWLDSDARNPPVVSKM
PostGolgi ctrl: growth inhibition of yeast control strain, primary screen, counter-screen for post-Golgi transport modulator project | 5% of 98,000 active | inhibition, % at 10 µM | efflux-deficient yeast background strain, growth absorbance A615, 16 h
Cav32 inh: Cav3.2 calcium influx blockers – cell-based, Fluo-4 calcium fluorescence, FDSS, MLSMR library, primary screen. Voltage-dependent T-type calcium channel subunit alpha-1H (Homo sapiens), O95180. Cav3.2-expressing cells; stronger effect = lower value. B-score at 10 µM. 4% of 100,000 active;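 active = single-dose well whose peak fluorescence ratio is a statistical outlier from its plate by either plate-standardised score or position-corrected B-score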
sEH act: soluble epoxide hydrolase activators, primary screen, biochemical, human sEH; purified human sEH enzymatic activity, activator screen; activation, % at 2 µM; 0.04% of 91,000 active; AID 717, 2007; in the data active = activation above about 37%
The depositor's hits bear a star; . = not tested or not shown. A selection: hits, their analogues and other compounds. The true share with any hit is near 7.8%. Cut-off read from the data, not from the text of the source, unless noted: active = inhibition above about 30%; inactive = the rest.

SMILES | PostGolgi yeast | sEH inhibitor | PostGolgi ctrl | Cav32 inh | sEH act
O=C(Nc1ccc(Cc2ccncc2)cc1)c1ccco1 | -1 | 31 | 7 | 0.18 | -31
CCN(CC)c1ccc(-c2nn3c(-c4n[nH]c5c4CCC5)nnc3s2)cc1 | -3 | 4 | 43* | -1.3 | -4
CC(C)(C)c1csc(NC(=O)Cn2c(=O)oc3ccccc32)n1 | -3 | 1 | 3 | -10* | 1
COc1ccccc1S(=O)(=O)Cc1ccc(C(=O)N2CCN(c3ccccn3)CC2)o1 | -3 | . | -6 | 0.53 | .
CCCC(=O)N1CCN(S(=O)(=O)c2cc(Cl)ccc2OC)CC1 | 3 | . | 32* | 0.24 | .
Cc1cccc(C)c1NC1=NC(=S)N(c2ccccc2)C12CCOC(C)(C)C2 (centres undefined) | -8 | 11 | 6 | -0.84 | -8
O=C(CSc1ccccn1)Nc1nncs1 | . | -12 | . | 0.28 | 15
O=S(=O)(NCC(c1cccnc1)N1CCN(c2ccc(F)cc2)CC1)c1cccs1 (centres undefined) | 78* | . | 55* | 1.1 | .
CC(C)CCN=Cc1c(O)n(-c2ccccc2)c(=O)c2ccccc12 | 6 | 13 | 39* | 0.76 | -12
O=C(Cc1ccccc1)NCCn1ccc2ccccc21 | 9 | . | 27 | -0.59 | .
Cc1nc2ccccc2c(=O)n1/N=C/c1ccc(O)cc1 | 17 | -9 | 2 | -0.7 | 8
CC(C)c1ccc(C2C3CSCC=C3C(C#N)=C(N)C2(C#N)C#N)cc1 (centres undefined) | 74* | 3 | -2 | -2.3 | -4
CCOC(=O)n1c(=O)oc2ccc(Cl)cc21 | . | -4 | . | -0.71 | 8
CCOC(=O)c1nnn(-c2nonc2N)c1CN1CCc2ccccc2C1 | 1 | 4 | 22 | -2.1 | -3
COc1ccc(-c2c(C)nn3c(N4CCC(C(=O)NCCN(C)C)CC4)cc(C)nc23)cc1OC | 14 | . | 7 | 3.1* | .
CCOc1ccc(S(=O)(=O)N2CCN(C(=O)c3sccc3C)CC2)cc1 | -1 | -6 | 5 | -0.72 | 8
O=C(/C=C/c1ccc(Cl)cc1)NCCN1CCOCC1 | 3 | 8 | 11 | 0.57 | -6
CC(C)=CC(=O)OCC(=O)Nc1ccc(F)cc1Cl | 12 | -2 | 33* | 0.9 | 1
FC(F)(F)c1ccc(N2CCN(c3cc(-c4ccccc4)nc4ncnn34)CC2)nc1 | 11 | . | 57* | -2 | .
COc1ccc(CCN2C(=O)C3C4CC(C5C(C(=O)O)=NOC45)C3C2=O)cc1OC (centres undefined) | 5 | -1 | 4 | -0.033 | 4
CCOCCCNC(=O)C(c1ccc(Cl)cc1)N1CCN(C(=O)c2ccco2)CC1 (centres undefined) | -3 | 4 | -6 | 0.25 | -4
Cc1nc2cc(-c3ccc(Cl)cc3)nn2c(C)c1CCC(=O)NC(C)c1ccc2c(c1)OCCO2 (centres undefined) | . | . | . | -3.3 | .
CCOC(=O)Cn1c(S(=O)(=O)Cc2ccccc2Cl)nc(-c2ccccc2)c1-c1ccccc1 | 14 | 7 | 16 | -7.3* | -6
Fc1ccc(-n2nnnc2-c2cnc(-c3cccs3)nc2C(F)(F)F)cc1 | 1 | 5 | 46* | -3.3 | -5
CCC(C)(C(=O)NC1CCCC1)N(Cc1ccco1)C(=O)Cc1cccs1 (centres undefined) | -4 | -2 | 4 | -0.78 | 2
SMILES | PostGolgi yeast | sEH inhibitor | PostGolgi ctrl | Cav32 inh | sEH act
COc1ccc(OC)c2c1C(=O)c1ccccc1C2=O | 3 | 12 | 8 | -8.9* | -10
O=C(Nc1nc2ccccc2n1CCOc1ccccc1)c1ccco1 | -7 | . | 7 | . | .
Cc1cc(C)nc(SCCn2c(N3CCCCC3)nc3c2c(=O)n(C)c(=O)n3C)n1 | 7 | -1 | 16 | 0.64 | 2
CC(=O)C1=C(C)NC(SCC(=O)c2ccccc2)=C(C#N)C1c1ccco1 (centres undefined) | 2 | 2 | 26 | 0.86 | 2
COc1ccc(C(c2nnnn2C2CCCC2)N2CCC(C)CC2)cc1 (centres undefined) | 0 | 10 | 16 | -4.4* | -11
O=C(CN1CCOCC1)Nc1cccc(Br)c1 | -4 | 4 | 31* | -0.16 | -1
CCC(Sc1nnc(-c2ccc(C)c(Cl)c2)n1CC)C(=O)Nc1nccs1 (centres undefined) | -3 | . | 22 | -5.7* | .
COc1ccccc1OCCSc1nnnn1-c1ccc(C)cc1 | 2 | 7 | 16 | -5* | -3
COC(=O)c1c(C)n(-c2ccccc2)c2ccc(O)cc12 | 1 | 1 | 43* | -2 | -3
O=S(=O)(c1cccc2nsnc12)N1CCCC1 | 2 | . | 3 | 0.73 | .
CCn1nc(C)c(NS(=O)(=O)c2ccccc2)c1C | 3 | 7 | 7 | 1.4 | -9
Cc1ccc(C(=O)N(c2ccccc2)C2CC(C)N(C(=O)c3ccco3)c3ccccc32)cc1 (centres undefined) | 8 | 6 | 6 | -5.6* | -5
O=C1OC(Oc2ccccc2)(c2ccccc2)c2ccccc21 (centres undefined) | 2 | 4 | 32* | -2.5 | -2
Cc1cccc(C)c1NC(=O)N1CCC(n2c(=O)[nH]c3ccccc32)CC1 | -7 | -11 | 33* | 1.3 | 8
CC(C)Cn1c(SCC(=O)c2ccc(Cl)s2)nnc1-c1ccco1 | 2 | 4 | 15 | -5.6* | -5
CC(=N/O)/C(=N\O)c1ccc(C)o1 | -7 | -36 | -7 | 0.073 | 32
O=C(C1CCCN(S(=O)(=O)c2ccc(Cl)cc2)C1)N(Cc1cccs1)C1CC1 (centres undefined) | 94* | . | 21 | -5.6* | .
Cc1ccc(C(c2nnnn2CCc2ccccc2)N2CCC(C)CC2)cc1 (centres undefined) | . | 13 | . | -7.4* | -10
COC(=O)C(NC(=O)c1ccc(F)cc1)(Nc1ncc(S(=O)(=O)c2ccc([N+](=O)[O-])cc2)s1)C(F)(F)F (centres undefined) | 4 | 1 | 1 | -8.2* | -1
O=C(CCc1ccccc1)N1CCN(c2ccc(Cl)cc2)CC1 | 12 | 1 | 5 | -5* | 0
CS(=O)(=O)N(CC(=O)Nc1ccccc1)Cc1ccc(Cl)cc1 | -8 | -3 | 4 | -0.4 | 6
COC(=O)CCC(=O)N1CCc2cc(S(=O)(=O)N3CCN(c4ccccc4Cl)CC3)ccc21 | -3 | -19 | 8 | -0.2 | 20
CN(c1ccccc1)S(=O)(=O)c1ccc(NC(=O)c2ccc(-c3ccccc3)cc2)cc1 | 1 | -1 | 15 | -1.8 | 5
CC(C)c1nc(SCC(=O)N2c3ccccc3CC2C)c2ccccc2n1 (centres undefined) | 12 | . | 37* | -3.4 | .
CCC(C)C(NC(=O)OCc1ccccc1)C(=O)OCN1C(=O)c2ccccc2C1=O (centres undefined) | 24 | 9 | 1 | -5.1* | -7
COc1ccc2nc3c(cc2c1)c(NC(=O)c1cccs1)nn3CC(C)C | 10 | -20 | 37* | . | 18
COC(=O)C(Cc1ccccc1)NS(=O)(=O)c1ccccc1Br (centres undefined) | . | . | . | -0.015 | .
O=C(CN(C(=O)CNC(=O)c1ccco1)c1ccc2c(c1)OCO2)NC1CCCCC1 | 8 | 4 | -3 | -1.4 | -4
N#Cc1c(N2CCN(C(=O)c3ccccc3Cl)CC2)nc(-c2ccccc2)c2c1CCCC2 | 3 | -15 | 7 | . | 16
Cc1c(C=O)c2ccccc2n1CC(=O)N1CCc2ccccc2C1 | . | 16 | . | 1.2 | -16

Bioassay records: PubChem BioAssay, several laboratories
